The values below come from PubChem BioAssay.

Inconclusive results are not listed. Active and inactive are the calls of the source. Cut-off read from the data, not from the text of the source, unless noted: active = inhibition above about 30%; inactive = the rest.

Test [1] is described as follows: Her2 expression decrease, cell viability multiplex – SKBR3 breast tumor cells, AlphaScreen, ATP viability, primary screen (AID 461;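 active = Her2 level under about 52% in both replicate screens, with viability over 70% of control, limit read from the data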;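 for Her2 level: lower value means less Her2 protein in the cells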;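 for viability: percent of carrier control wells set as 100% viability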). The conditions noted are these: SKBR3 Her2 protein level, 18-24 h, measured here: SKBR3 viability, ATP luminescence, at 10 µM. On the technique in general: In Alpha technology, singlet oxygen from a donor bead excites a nearby acceptor bead.

Test [2] addresses Receptor tyrosine-protein kinase erbB-2 (Homo sapiens) (UniProt P04626). Described as above. The conditions noted are these: 18-24 h, at 10 µM, stronger effect = lower value.
Test [3] can be described thus: reduced viability of SK-BR-3 breast cancer cells – cell-based, 24 h, human, pilot screen (AID 572;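 active = viability at or below 10% of carrier control in both of two separate runs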;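 note: compound exposure lasted between 18 and 24 h rather than exactly 24 h; 100% = carrier-treated control wells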). The conditions noted are these: SK-BR-3 viability, CellTiter-Glo luminescence, at 10 µM, stronger effect = lower value. For orientation: Cellular ATP, detected with luciferase, serves as a proxy for viable cell number.
Test [4] is described as follows: HUVEC growth inhibition – cell-based, human, primary screen (AID 575;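 active = viability at or below 30% in both replicate assays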;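 note: 100% = median of untreated cell wells with 0.1% DMSO on each plate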). The conditions noted are these: HUVEC proliferation, CellTiter-Glo luminescence, 72 h; at 10 µM; stronger effect = lower value.
A short description of test [5]: H69AR cell proliferation blockers – human, duplicate replicates, primary screen (AID 580;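 active = viability at or under a set limit in both replicates, limit being median viability minus 3 SD, cut at about 48% in these data, passing the limit was not always enough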;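 note: 100% = mean luminescence of untreated wells and 0% = no signal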). The conditions noted are these: H69AR lung tumor cells viability, ATP luminescence, 72 h; at 10 µM; stronger effect = lower value.
A short description of test [6]: MRP1 drug-resistance reversers in H69AR cells – cell-based, doxorubicin co-treatment, pilot screen (AID 601;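 active = viability loss from added drug above about 55%, and viability with drug at most 40%, in both replicates, limit read from the data, passing the limit was not always enough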). The conditions noted are these: CellTiter-Glo, 72 h, at 10 µM; for differential viability (reversal): stronger effect = higher value.
Test [7] in a line: yeast transport mutant growth inhibition pilot in 384-well plates, post-Golgi transport modulator project (AID 636; in the data active = inhibition above about 31%). The conditions noted are these: absorbance 615 nm, about 18 h, stronger effect = higher value.
Test [8] in a line: growth suppression of yeast trafficking mutant, preliminary HTS, modulators of trafficking downstream of Golgi apparatus project, 1536-format plate, OD 615 nm (AID 637). The conditions noted are these: yeast transport mutant growth, absorbance 615 nm, 18 h; stronger effect = higher value.
Test [9] in a line: S. cerevisiae growth inhibition in permissive medium (OD615), pilot counter-assay for S. cerevisiae lifespan shortening project, permissive growth control (AID 705;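 active = growth inhibition above 25% in both replicates, a cutoff set 3 SD above the mean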). The conditions noted are these: OD615, 24 h, at 10 µM, stronger effect = higher value.
The nature of test [10]: S. cerevisiae growth inhibition in restrictive medium, OD615, pilot screen, restrictive growth control, yeast lifespan reduction project (AID 706;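 active = growth inhibition above a set limit, 3 SD over mean compound inhibition, in both replicates, cut at about 43% in these data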;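 note: modified DeaD lifespan yeast strain shifted to restrictive glucose medium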). The conditions noted are these: OD615, 48 h, at 10 µM, stronger effect = higher value.
The nature of test [11]: doxorubicin toxicity protection in MRP-1 cells – H69AR cells, CellTiter-Glo, duplicate, MRP-1 activator project, pilot screen (AID 807;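 active = viability increase at or above a cutoff of the median across tested compounds plus 3 SD, cut at about 8.5% in these data, passing the limit was not always enough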;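 note: compound pretreatment 18-22 h then 72 h combined with doxorubicin; 0% = doxorubicin alone and 100% = vehicle without doxorubicin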). The conditions noted are these: H69AR viability with doxorubicin, CellTiter-Glo luminescence; at 10 µM; stronger effect = higher value.
A short description of test [12]: viability of HCT116 without oncogenic beta-catenin – human colon tumor cells, pilot screen (AID 823;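 active = cell viability at or below a set limit in both duplicate runs, the limit being the all-compound median minus 4 SD, cut at about 23% in these data, passing the limit was not always enough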;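 note: 0% = wells killed by 20 µM Hyamine and 100% = untreated DMSO cell wells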). The conditions noted are these: HCT116 beta-catenin knockout viability, CellTiter-Glo, 60 h; at 10 µM; stronger effect = lower value.
Test [13] can be described thus: viability of PTEN-null HCT116 cells – cell-based, HCT116 clonal line, CellTiter-Glo, pilot screen (AID 824;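 active = viability at or below 27.92% in each of two runs, the all-compound median minus 4 SD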;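 note: 0% = 20 µM Hyamine control and 100% = vehicle cell control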). The conditions noted are these: HCT116 PTEN-deleted viability, 60 h, at 10 µM, stronger effect = lower value.
A short description of test [14]: RAM pathway blockade in budding yeast – dse1pr::URA3 reporter, 5-FOA selection, pilot screen (AID 869;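 active = inhibition over a set limit, the all-compound mean plus 3 SD, in both replicate runs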;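 note: 0% = DMSO wells with no growth and 100% = 10 µM 1-NA-PP1 with full growth; RAM network block rescues cells from 5-FOA so hits raise OD615 growth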). The conditions noted are these: S. cerevisiae dse1pr::URA3 5-FOA growth, OD615, 2 d; at 10 µM; stronger effect = higher value; strain carries analog-sensitive mutant Cbk1 kinase.
Test [15] is described as follows: RAM signaling pathway blockade in yeast – S. cerevisiae, Pdr1DBD-CYC8 efflux-inhibited sensitized strain, primary screen (AID 1298;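 active = RAM network inhibition above 8.4% in each of two replicates, 3 SD over the compound average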;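 note: 0% = DMSO untreated cells without growth and 100% = 10 µM 1-NA-PP1 full growth; higher means more yeast growth rescued from 5-FOA killing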). The conditions noted are these: S. cerevisiae cbk1-as DSE1-URA3 strain, 5-FOA growth OD615, 2 d; at 50 µM; stronger effect = higher value.
[16] abbreviates: H69AR cells + 2 uM doxorubicin, measured here: viability with 2 uM doxorubicin, stronger effect = lower value.
The mark [17] stands for this setting: H69AR cells, compound alone cytotoxicity.

Sequence of Receptor tyrosine-protein kinase erbB-2 (Homo sapiens) (P04626 whole entry, looked up): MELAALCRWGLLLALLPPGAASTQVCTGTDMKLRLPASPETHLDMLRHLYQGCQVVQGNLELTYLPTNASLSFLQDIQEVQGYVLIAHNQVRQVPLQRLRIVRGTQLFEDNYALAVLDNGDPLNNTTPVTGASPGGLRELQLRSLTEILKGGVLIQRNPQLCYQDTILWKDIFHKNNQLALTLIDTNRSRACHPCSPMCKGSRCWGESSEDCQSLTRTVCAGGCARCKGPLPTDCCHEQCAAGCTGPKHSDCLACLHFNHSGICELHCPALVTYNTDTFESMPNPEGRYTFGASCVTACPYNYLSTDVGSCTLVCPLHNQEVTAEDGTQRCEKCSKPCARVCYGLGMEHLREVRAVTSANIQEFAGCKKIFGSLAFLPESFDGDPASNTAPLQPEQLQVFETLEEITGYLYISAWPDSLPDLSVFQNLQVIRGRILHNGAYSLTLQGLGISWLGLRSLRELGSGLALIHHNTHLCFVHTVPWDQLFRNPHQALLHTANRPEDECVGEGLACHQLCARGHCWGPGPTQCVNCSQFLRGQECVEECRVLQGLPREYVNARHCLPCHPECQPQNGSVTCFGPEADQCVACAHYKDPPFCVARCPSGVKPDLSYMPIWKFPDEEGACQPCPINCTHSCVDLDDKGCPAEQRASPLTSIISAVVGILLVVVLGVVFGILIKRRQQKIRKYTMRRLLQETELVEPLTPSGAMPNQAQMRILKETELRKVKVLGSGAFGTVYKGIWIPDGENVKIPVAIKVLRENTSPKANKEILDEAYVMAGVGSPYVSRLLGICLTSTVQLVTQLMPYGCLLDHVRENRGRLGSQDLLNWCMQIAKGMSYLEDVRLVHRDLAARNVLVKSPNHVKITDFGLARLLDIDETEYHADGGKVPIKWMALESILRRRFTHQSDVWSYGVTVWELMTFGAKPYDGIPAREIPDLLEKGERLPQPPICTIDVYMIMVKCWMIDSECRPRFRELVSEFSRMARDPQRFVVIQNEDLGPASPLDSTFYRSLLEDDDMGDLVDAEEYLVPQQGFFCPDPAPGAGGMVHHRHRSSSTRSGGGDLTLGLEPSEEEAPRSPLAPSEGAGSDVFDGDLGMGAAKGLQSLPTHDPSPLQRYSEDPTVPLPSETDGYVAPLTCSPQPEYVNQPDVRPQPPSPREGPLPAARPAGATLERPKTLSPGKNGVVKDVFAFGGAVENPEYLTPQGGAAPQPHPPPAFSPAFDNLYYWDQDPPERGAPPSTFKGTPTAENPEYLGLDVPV

Turning to `CC(=O)NC(CCS(C)(=O)=O)C(=O)Nc1cccc(C)c1C` (stereo not given), the viability is 89.5% in test [1]; 89.5% (inactive) in test [3]; 86.8% (inactive) in test [4]; 75.9% (inactive) in test [5]; 91.3% in [6] (setting [16]); 75.9% in [6] (setting [17]). In addition, the viability in [12] was 105% (inactive); in [13] it was 100% (inactive). In addition, in test [2], the Her2 level was 93.5% (inactive). Further, the differential viability (reversal) in test [6] (H69AR cells + 2 uM doxorubicin) is -15.4% (inactive). For the same molecule, the values for the inhibition in [7], in test [8] and in test [14] were -5.2% (inactive), 4.33% (inactive) and 0.395% (inactive), respectively. The growth inhibition was -7.1% (inactive) in test [9] and -8.2% (inactive) in test [10]. The viability increase in test [11] is 0.19% (inactive). In test [15], the RAM network inhibition was 3.33% (inactive).
As for `Cc1nnc(SCC(=O)Nc2c(Cl)cccc2Cl)[nH]c1=O`, the viability in test [1] was 104%; in test [3], 104% (inactive); in [4], 99.1% (inactive); in [5], 93.9% (inactive); in test [6] (setting [16]) it was 93.3%; in test [6] (setting [17]), 93.9%. Moreover, the viability in [12] is 98.7% (inactive); in test [13] it was 104% (inactive). In test [2], the Her2 level was 101% (inactive). Further, the differential viability (reversal) in [6] (H69AR cells + 2 uM doxorubicin) was 0.52% (inactive). For the same molecule, the inhibition is -3.73% (inactive) in [7], -2.17% (inactive) in test [8] and 1.54% (inactive) in test [14]. Besides, the growth inhibition was -7.89% (inactive) in test [9] and 7.47% (inactive) in [10]. In addition, the viability increase in [11] was 0.15% (inactive). Besides, the RAM network inhibition in test [15] is 4.64% (inactive).
On to `CCc1cccc(NC(=O)CCc2nc(-c3cccs3)no2)c1`, for which the viability is 108% in [1]; 108% (inactive) in [3]; 95.4% (inactive) in test [4]; 101% (inactive) in test [5]; 85.1% in test [6] (setting [16]); 101% in test [6] (setting [17]). Further, the viability in test [12] was 95.6% (inactive); in test [13], 97.6% (inactive). In addition, in [2], the Her2 level is 107% (inactive). Further, the differential viability (reversal) in test [6] (H69AR cells + 2 uM doxorubicin) was 15.6% (inactive). Also, the values for the inhibition in [7], in test [8] and in test [14] were -3.47% (inactive), -0.98% (inactive) and 0.515% (inactive), respectively. Further, the values for the growth inhibition in test [9] and in test [10] were -1.88% (inactive) and -1.74% (inactive), respectively. Besides, the viability increase in test [11] is -1.34% (inactive). In test [15], the RAM network inhibition is -1.4% (inactive).
As for `COc1cccc(C2CC(c3c(Cl)cccc3Cl)n3nc(N)nc3N2)c1` (stereo not given), the viability is 97% in test [1]; 97% (inactive) in [3]; 81.2% (inactive) in test [4]; 83.6% (inactive) in test [5]; 79.3% in test [6] (setting [16]); 83.6% in test [6] (setting [17]). Moreover, the viability was 103% (inactive) in [12] and 91.4% (inactive) in [13]. Besides, the Her2 level in test [2] is 104% (inactive). The differential viability (reversal) in [6] (H69AR cells + 2 uM doxorubicin) was 4.33% (inactive). Besides, the values for the inhibition in test [7], in test [8] and in test [14] were -4.53% (inactive), -0.98% (inactive) and -0.3% (inactive), respectively. The growth inhibition in test [9] was 4.74% (inactive); in test [10] it was 9.22% (inactive). The viability increase in test [11] is -0.07% (inactive). The RAM network inhibition in [15] was 6.92% (inactive).
On to `COc1ccc(NC(=O)CSc2nnc(Cc3cccn3C)n2-c2ccc(F)cc2)cc1OC`, for which the viability in test [1] was 86%; in test [3] it was 86% (inactive); in test [4], 104% (inactive); in [5] it was 94.7% (inactive); in test [6] (setting [16]), 94%; in [6] (setting [17]), 94.7%. Also, the viability in [12] was 94.5% (inactive); in test [13], 94.2% (inactive). In addition, the Her2 level in test [2] was 92.5% (inactive). In addition, the differential viability (reversal) in test [6] (H69AR cells + 2 uM doxorubicin) is 0.655% (inactive). Besides, the inhibition in test [7] is 0.38% (inactive); in test [8], 3.17% (inactive); in test [14] it was 1.43% (inactive). The growth inhibition in [9] was 3.84% (inactive); in test [10], 1.52% (inactive). Also, the viability increase in test [11] is -3.01% (inactive). Further, the RAM network inhibition in test [15] was 2.95% (inactive).

Usually viability stands for a read-out of living cells in per cent, often relative to untreated cells. The term inhibition denotes the relative decrease from the control value, in per cent.
